The values below come from PubChem BioAssay (NCI).

Each structure is given as a SMILES string. Compounds without any hit were thinned out: in the full panel of roughly 83,000, 20% have a hit.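 Testing used 96-well plates and a 48-hour single-concentration exposure. Example: -40 means 40% of the starting cells died.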 Values without a mark were called inactive. The source made the active and inactive calls. The calls were made as follows: active = growth percent below 10; inactive = the rest.

Common to all, as to test: NCI-60 one-dose screen, 48 h (100 = growth as untreated, 0 = no growth, -100 = all killed)
Common to all, as to settings: 10 µM unless noted

The subject of test [1] is NCI-H23 lung.
In test [2] the test system is NCI-H226 lung.
Test [3] concerns NCI-H322M lung.
Test [4] deals with HOP-62 NSCLC.
Test [5] concerns NCI-H460 lung.
The test system of test [6] is HOP-92 NSCLC.
In test [7] the test system is NCI-H522 lung.
Test [8] relates to A549/ATCC NSCLC.
Test [9] deals with 786-0 renal.
Test [10] deals with COLO 205 colon.
The subject of test [11] is DU-145 prostate.
The subject of test [12] is K-562 leukemia.
Test [13] deals with MALME-3M melanoma.
Test [14] relates to MDA-MB-231 breast.
Test [15] has as its system SF-268 CNS.
The test system of test [16] is SF-295 CNS.
Test [17] has as its system SF-539 CNS.
In test [18] the test system is M14 melanoma.

For `O=C1CSC(c2c(F)cccc2Cl)N1NC(=O)C(O)(c1ccccc1)c1ccccc1` (configuration not stated), the growth was 98.7% in test [1]; 95.3% in test [2]; 102% in test [3]; 86.8% in [4]; 113% in test [5]; 86.3% in [6]. Also, the growth in test [7] was 88.4%; in test [8], 96.2%; in [9] it was 97%; in test [10] it was 104%; in [11], 108%; in test [12], 80.3%. In addition, the growth in [13] was 82.1%; in [14] it was 93%; in test [15], 112%; in test [16], 94.3%; in [17], 100%; in test [18], 94.5%.

In the case of `COC(=O)[C@]12CC[C@@H](C)[C@H](C)[C@@H]1C1=CC[C@@H]3[C@@]4(C)C(C=O)=C[C@@](C)(COS(C)(=O)=O)C4=CC[C@@]3(C)[C@]1(C)CC2`, the growth in test [1] was -45.8% (active); in test [2] it was -57% (active); in [3], 12.2%; in test [4], -14.5% (active); in [5], -73.6% (active); in test [6], -87.7% (active). Also, the growth in test [7] was -75.2% (active); in [8], -14.6% (active); in test [9], -66% (active); in test [10] it was -39.9% (active); in test [11], -92.2% (active); in [12], -6.44% (active). Besides, the growth in test [13] is -77.7% (active); in test [14] it was -55.4% (active); in test [15], -57.1% (active); in test [16], -60.2% (active); in [17], -69.8% (active); in [18] it was -55.8% (active).

With `CCCCCCCC(=O)SCC/C=C/[C@@H]1CC(=O)NCc2cc(ccn2)C2=N[C@@](C)(CS2)C(=O)N[C@@H](C(C)C)C(=O)O1`, the growth was 2.97% (active) in [1]; -8.32% (active) in test [2]; -16.8% (active) in test [3]; -19% (active) in [4]; 5.33% (active) in test [5]; -6.63% (active) in [6]. Moreover, the growth in [7] is -13% (active); in [8], -6.82% (active); in test [9], 12%; in test [10], -56% (active); in [11], 11.8%; in test [12], 10.3%. Moreover, the growth in test [13] was 11.4%; in test [14], 3.63% (active); in test [15], 11.8%; in test [16], -62.2% (active); in [17] it was 17%; in [18] it was 4.89% (active).

In the case of `COc1cc2c(cc1OCCCCCCN1CCN(c3ncnc4ccccc34)CC1)N=CC1CCCN1C2=O` (configuration not stated), the growth in test [1] was -26.1% (active); in test [2] it was -54.9% (active); in test [3], -2.96% (active); in test [4] it was -25.9% (active); in test [5] it was 3.48% (active); in test [6], -21.7% (active). Besides, the growth in [7] is -55.2% (active); in [8], 1.08% (active); in test [9], -10.3% (active); in [10], -57.1% (active); in test [11], 4.65% (active); in [12] it was -15.9% (active). Also, the growth was -65.9% (active) in [13]; -29.1% (active) in [14]; -2.27% (active) in [15]; -45.5% (active) in test [16]; -56.3% (active) in test [17]; -85.5% (active) in test [18].

In the case of `CCCCCCCCCCCC[n+]1ccccc1`, the growth in test [1] is 8.58% (active); in test [2], 24.4%; in test [3] it was 55.7%; in test [4], -8.28% (active); in test [5] it was 3.69% (active); in test [6], -24.8% (active). In addition, the growth in test [7] is 1.19% (active); in test [8] it was 9.04% (active); in test [9], -16.8% (active); in test [10] it was -74% (active); in test [11] it was 16%; in test [12], 6.1% (active). Also, the growth in test [13] is 0.501% (active); in [14] it was -2.58% (active); in [15], 11.5%; in test [16] it was -36.5% (active); in test [17], -2.41% (active); in test [18], -41.3% (active).

`Cc1nn(-c2nc3ccccc3[nH]2)c2c1C(c1ccc(OCc3ccc(F)cc3)cc1)CC(=O)N2` (configuration not stated): the growth is 46.9% in [1]; 74.5% in test [2]; 70.4% in [3]; 69.5% in [4]; 48% in test [5]; 72% in test [6]. The growth in test [7] is 30.5%; in test [8] it was 41.8%; in test [9] it was 63.4%; in test [10], 103%; in test [11], 96%; in [12], 87.6%. Also, the growth in test [13] is 81.3%; in [14], 42.8%; in test [15], 46.7%; in test [16], 19%; in test [17], 56.7%; in test [18], 58.5%.

Turning to `CCN(CC)C(=O)C[N+](C)(C)CCOC(c1ccccc1)c1ccccc1`, the growth is 95.2% in test [1]; 102% in test [2]; 104% in test [3]; 103% in test [4]; 109% in test [5]; 113% in test [6]. Further, the growth is 105% in test [7]; 101% in test [8]; 102% in [9]; 112% in test [10]; 103% in test [11]; 109% in test [12]. The growth in test [13] is 98.5%; in test [14], 117%; in [15], 103%; in test [16], 99.5%; in test [17], 102%; in [18] it was 100%.

Turning to `COC(=O)CC[C@@H](C)[C@H]1CC[C@H]2C3CC[C@@H]4C[C@@H]5CC[C@]4(C)[C@@]3(O5)[C@H](Br)[C@@H](Br)[C@]12C` (some centres not stated), the growth in test [1] is 81.1%; in [2], 87.1%; in test [3] it was 104%; in test [4], 85.8%; in test [5] it was 107%; in [6], 93.4%. The growth in test [7] is 58%; in test [8], 68.6%; in test [9], 92.5%; in [10], 101%; in [11] it was 101%; in [12] it was 78.2%. In addition, the growth is 103% in [13]; 99.4% in test [14]; 91.2% in test [15]; 99.3% in [16]; 103% in test [17]; 90.6% in test [18].

Consider `Nc1c2c(c(O)c3c1=C(CO)C=N3)=NCCS2=O` (configuration not stated), for which the growth in test [1] was -33.4% (active); in [2], -52.2% (active); in [3] it was -95.1% (active); in [4], -52.7% (active); in test [5] it was -61.7% (active); in test [6] it was -54.3% (active). Also, the growth in [7] is -46.9% (active); in [8], -42.4% (active); in test [9] it was 36.1%; in test [10], -75.1% (active); in [11], -95.1% (active); in [12], -7.83% (active). Also, the growth in [13] is -97.8% (active); in test [14], 1.89% (active); in test [15] it was -38.2% (active); in [16], -95.8% (active); in test [17], -88.8% (active); in [18], -85.2% (active).
